Data on 7 molecules can be found in PubChem BioAssay (NCI).

What all share (test): NCI-60 one-dose screen, 48 h (100 = growth as untreated, 0 = no growth, -100 = all killed)
The subject of one assay is NCI-H23 lung. To be noted: 10 µM unless noted.
The next assay concerns NCI-H226 lung. To be noted: 10 µM unless noted.
The next assay has as its system NCI-H322M lung. To be noted: 10 µM unless noted.
The subject of the next assay is HOP-62 NSCLC. As to conditions: 10 µM unless noted.
A further assay relates to NCI-H460 lung. As to conditions: 10 µM unless noted.
For a further assay, the system named is HOP-92 NSCLC. As to conditions: 10 µM unless noted.
The next assay relates to NCI-H522 lung. As to conditions: 10 µM unless noted.
For the next assay, the system named is A549/ATCC NSCLC. As to conditions: 10 µM unless noted.
The subject of the next assay is 786-0 renal. To be noted: 10 µM unless noted.
In another assay the test system is COLO 205 colon. As to conditions: 10 µM unless noted.
The test system of the next assay is DU-145 prostate. As to conditions: 10 µM unless noted.
For the next assay, the system named is MALME-3M melanoma. As to conditions: 10 µM unless noted.
For a further assay, the system named is MDA-MB-231 breast. As to conditions: 10 µM unless noted.
A further assay relates to RXF 393 renal. To be noted: 10 µM unless noted.
The subject of the next assay is SF-268 CNS. As to conditions: 10 µM unless noted.
A further assay deals with SF-295 CNS. As to conditions: 10 µM unless noted.
The next assay relates to SF-539 CNS. To be noted: 10 µM unless noted.
The test system of a further assay is UACC-257 melanoma. As to conditions: 10 µM.
For another assay, the system named is M14 melanoma. To be noted: 10 µM unless noted.
The next assay concerns K-562 leukemia. To be noted: 10 µM unless noted.

Compounds without any hit were thinned out: in the full panel of roughly 83,000, 20% have a hit.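 96-well plates, one dose, 48 hours. Percent growth reported; active if below 10.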 Values without a mark were called inactive. Active and inactive are the calls of the source.

Regarding `C=CCn1c(SCC(=O)Nc2cccc(C(=O)/C=C/c3cccc([N+](=O)[O-])c3)c2)nc2ccccc2c1=O`, the growth is 89.3% in the assay with NCI-H23 lung; 83.6% with NCI-H226 lung; 95.4% in the assay with NCI-H322M lung; 108% in the assay with HOP-62 NSCLC; 93.4% in the assay on NCI-H460 lung; 82.1% in the assay with HOP-92 NSCLC. Further, the growth with NCI-H522 lung is 89.3%; in the assay on A549/ATCC NSCLC, 94.1%; in the assay with 786-0 renal, 94.8%; in the assay on COLO 205 colon, 117%; in the assay with DU-145 prostate it was 94.1%; in the assay with MALME-3M melanoma, 90.1%. Besides, the growth with MDA-MB-231 breast was 90.1%; with RXF 393 renal, 84.6%; in the assay on SF-268 CNS, 92.5%; with SF-295 CNS it was 93.5%; with SF-539 CNS it was 96.7%; in the assay with UACC-257 melanoma, 99.3%. The growth with M14 melanoma is 84.2%.
As to `CC1OC(O[C@@H]2[C@H](O)C(CO)OC(O[C@H]3COC(O[C@H]4CC[C@]5(C)[C@H]6CC[C@]78OC[C@@]9(CC[C@](C)(C=O)C[C@H]97)C(=O)C[C@@]8(C)[C@]6(C)CC[C@H]5C4(C)C)[C@@H](O)[C@@H]3O)[C@H]2OC2OC[C@@H](O)[C@@H](O)[C@@H]2O)[C@@H](O)[C@@H](O)[C@H]1O` (stereo partly drawn), the growth was 94.8% in the assay with NCI-H23 lung; 82.7% in the assay on NCI-H226 lung; 93.3% with NCI-H322M lung; 75.2% in the assay with HOP-62 NSCLC; 98.5% with NCI-H460 lung; 79.5% with HOP-92 NSCLC. Besides, the growth in the assay with NCI-H522 lung is 87.1%; with A549/ATCC NSCLC, 90.6%; in the assay with 786-0 renal it was 95.5%; in the assay on COLO 205 colon, 92.6%; in the assay with DU-145 prostate, 108%; in the assay on MALME-3M melanoma, 98.2%. Moreover, the growth in the assay with MDA-MB-231 breast is 79.7%; with RXF 393 renal, 87.4%; with SF-268 CNS, 95.9%; in the assay on SF-295 CNS, 89.9%; with SF-539 CNS, 99.8%; in the assay on UACC-257 melanoma it was 95.3%. Also, the growth in the assay with M14 melanoma was 96.9%.
On to `Cc1ccc(-c2cc(-c3cccc4ccccc34)n3c(n2)nc2ccccc23)cc1`, for which the growth is 82% in the assay on NCI-H23 lung; 57.9% in the assay on NCI-H226 lung; 90.6% in the assay on NCI-H322M lung; 67.5% in the assay with HOP-62 NSCLC; 21.9% with NCI-H460 lung; 71.6% with HOP-92 NSCLC. Besides, the growth in the assay with NCI-H522 lung was 76.9%; in the assay with A549/ATCC NSCLC, 39.6%; in the assay on 786-0 renal it was 47.6%; in the assay on COLO 205 colon it was 59.7%; in the assay with DU-145 prostate, 69.4%; in the assay on K-562 leukemia it was 51.1%. For the same molecule, the growth was 32.2% with MALME-3M melanoma; 73.1% in the assay on MDA-MB-231 breast; 66.4% with SF-268 CNS; 40.9% with SF-295 CNS; 49.4% in the assay with SF-539 CNS; 75.1% in the assay with UACC-257 melanoma. Moreover, the growth with M14 melanoma is 61.5%.
With `N#C/C(=C\c1ccc(-c2ccc(F)cc2)o1)C(=O)Nc1ncc(Cc2ccc(Cl)cc2Cl)s1`, the growth in the assay with NCI-H23 lung was -37.2% (active); with NCI-H226 lung, 69.3%; in the assay on NCI-H322M lung, 13.8%; with HOP-62 NSCLC, -34.7% (active); in the assay with NCI-H460 lung, -74.2% (active); with HOP-92 NSCLC, 36.7%. The growth is -8.78% (active) with NCI-H522 lung; -48% (active) with A549/ATCC NSCLC; -28.3% (active) in the assay with 786-0 renal; 66.8% in the assay on COLO 205 colon; -46.5% (active) in the assay with DU-145 prostate; 15.5% in the assay on K-562 leukemia. The growth is -52.7% (active) with MALME-3M melanoma; 20.1% in the assay on MDA-MB-231 breast; 1.24% (active) with SF-268 CNS; 3.15% (active) in the assay with SF-295 CNS; -2.12% (active) with SF-539 CNS; 84.1% in the assay with UACC-257 melanoma. Also, the growth with M14 melanoma was 2.18% (active).
In the case of `Cc1cccc(NC(c2cc3cccc4ccc5cccc2c5c43)c2nnnn2C(C)(C)C)c1C` (stereo not drawn), the growth was 82.2% with NCI-H23 lung; 31.9% with NCI-H226 lung; 86.4% with NCI-H322M lung; 86.5% with HOP-62 NSCLC; 93.4% in the assay on NCI-H460 lung; 90.2% in the assay on HOP-92 NSCLC. Moreover, the growth is 77.3% in the assay with NCI-H522 lung; 92.7% in the assay with A549/ATCC NSCLC; 97.6% in the assay with 786-0 renal; 102% with COLO 205 colon; 104% in the assay with DU-145 prostate; 96.6% in the assay on K-562 leukemia. The growth in the assay with MALME-3M melanoma is 92.9%; in the assay on MDA-MB-231 breast, 78.6%; in the assay with SF-268 CNS, 91.1%; with SF-295 CNS, 87.2%; with SF-539 CNS, 86.5%; in the assay on UACC-257 melanoma, 94%. The growth in the assay with M14 melanoma is 94.4%.
With `COC(=O)c1nc(-c2ccc(C)cc2)oc1S(=O)(=O)N1CCN(c2oc(-c3ccccc3)nc2C#N)CC1`, the growth in the assay with NCI-H23 lung was 102%; in the assay with NCI-H226 lung it was 101%; with NCI-H322M lung, 103%; in the assay on HOP-62 NSCLC, 112%; with NCI-H460 lung, 103%; in the assay with HOP-92 NSCLC, 106%. Also, the growth with NCI-H522 lung is 92.2%; in the assay on A549/ATCC NSCLC, 102%; in the assay on 786-0 renal it was 102%; in the assay with COLO 205 colon, 107%; in the assay on DU-145 prostate, 104%; in the assay on MALME-3M melanoma, 98.6%. Also, the growth in the assay on MDA-MB-231 breast is 102%; in the assay with RXF 393 renal, 109%; in the assay with SF-268 CNS it was 98%; in the assay with SF-295 CNS, 103%; with SF-539 CNS it was 98.6%; with UACC-257 melanoma, 111%. Besides, the growth in the assay with M14 melanoma was 74%.
As for `C=CCn1c(SCC(=O)Nc2cccc(C(=O)/C=C/c3ccc(OC)c(OC)c3)c2)nc2ccccc2c1=O`, the growth with NCI-H23 lung was 93.2%; in the assay on NCI-H226 lung, 83.7%; in the assay with NCI-H322M lung, 87.8%; in the assay on HOP-62 NSCLC, 103%; with NCI-H460 lung it was 91.7%; in the assay with HOP-92 NSCLC, 84.6%. Also, the growth in the assay on NCI-H522 lung was 83.6%; with A549/ATCC NSCLC, 89.1%; with 786-0 renal, 100%; in the assay with COLO 205 colon it was 116%; in the assay on DU-145 prostate it was 95.2%; in the assay on MALME-3M melanoma, 84.7%. Further, the growth was 89.7% in the assay on MDA-MB-231 breast; 87.9% in the assay on RXF 393 renal; 89.1% with SF-268 CNS; 104% in the assay on SF-295 CNS; 90.3% in the assay with SF-539 CNS; 108% in the assay on UACC-257 melanoma. The growth in the assay on M14 melanoma is 114%.
